Reference: the supplement of paper PMC12282887
± gives the standard deviation of the averaged measurements.

Key:
Test in all cases: promoter activity interaction Z-score (Lux/OD deviation from empty-vector control); higher = stronger promoter induction by the compound
[1] = test system: E. coli BW25113 ompFp lux reporter; settings: 3.7 µg/ml
In short: (§1)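 At 37°C, E. coli BW25113 reporter cultures in 40 µl LB Lennox in 384-well plates were read for OD600 and luminescence every 30 min for 12 h. Windows were 0–8 h for wild type and 1–9 h for deletion strains, and wells under 10% of the median growth value were removed. The score is the Z-transformed residual of growth-normalised luminescence against a control fit.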

[2] = test system: E. coli BW25113 robp lux reporter
In short: as §1

[3] = test system: E. coli BW25113 soxSp lux reporter
In short: as §1

[4] = test system: E. coli BW25113 tolCp lux reporter
In short: as §1

[5] = 0.47 µg/ml, genetic background: wild type
[6] = 0.47 µg/ml, genetic background: ΔmarA
[7] = 0.47 µg/ml, genetic background: Δrob
[8] = 0.47 µg/ml, genetic background: ΔsoxS
[9] = 0.93 µg/ml, genetic background: wild type
[10] = 0.93 µg/ml, genetic background: ΔmarA
[11] = 0.93 µg/ml, genetic background: Δrob
[12] = 0.93 µg/ml, genetic background: ΔsoxS
[13] = 1.9 µg/ml, genetic background: wild type
[14] = 1.9 µg/ml, genetic background: ΔmarA
[15] = 1.9 µg/ml, genetic background: Δrob
[16] = 1.9 µg/ml, genetic background: ΔsoxS
[17] = 3.7 µg/ml, genetic background: wild type
[18] = 3.7 µg/ml, genetic background: ΔmarA
[19] = 3.7 µg/ml, genetic background: Δrob
[20] = 3.7 µg/ml, genetic background: ΔsoxS

CC1(C)S[C@@H]2[C@H](NC(=O)Cc3ccccc3)C(=O)N2[C@H]1C(=O)O [Penicillin G]
promoter activity interaction Z-score ([1]; genetic background: wild type): 0.719 ± 0.27 | promoter activity interaction Z-score ([1]; genetic background: ΔmarA): 1.16 ± 0.19 | promoter activity interaction Z-score ([1]; genetic background: Δrob): 1.35 ± 0.66 | promoter activity interaction Z-score ([1]; genetic background: ΔsoxS): 1.7 ± 0.7 | promoter activity interaction Z-score [2, 5]: 0.349 ± 0.073 | promoter activity interaction Z-score [2, 6]: -0.4 ± 0.07 | promoter activity interaction Z-score [2, 7]: 0.363 ± 0.43 | promoter activity interaction Z-score [2, 8]: 0.277 ± 0.35 | promoter activity interaction Z-score [2, 9]: 0.428 ± 0.22 | promoter activity interaction Z-score [2, 10]: 0.187 ± 0.37 | promoter activity interaction Z-score [2, 11]: 0.468 ± 0.14 | promoter activity interaction Z-score [2, 12]: 1.15 ± 0.22 | promoter activity interaction Z-score [2, 13]: 0.165 ± 0.58 | promoter activity interaction Z-score [2, 14]: 0.313 ± 0.31 | promoter activity interaction Z-score [2, 15]: 0.501 ± 0.075 | promoter activity interaction Z-score [2, 16]: 1.21 ± 0.031 | promoter activity interaction Z-score [2, 17]: -0.01 ± 0.15 | promoter activity interaction Z-score [2, 18]: -0.105 ± 0.66 | promoter activity interaction Z-score [2, 19]: 0.319 ± 0.12 | promoter activity interaction Z-score [2, 20]: 0.575 ± 0.42 | promoter activity interaction Z-score [3, 5]: -0.0325 ± 0.0094 | promoter activity interaction Z-score [3, 6]: -0.123 ± 0.17 | promoter activity interaction Z-score [3, 7]: -0.201 ± 0.0035 | promoter activity interaction Z-score [3, 8]: 0.0709 ± 0.024 | promoter activity interaction Z-score [3, 9]: -0.167 ± 0.16 | promoter activity interaction Z-score [3, 10]: 0.103 ± 0.074 | promoter activity interaction Z-score [3, 11]: -0.163 ± 0.14 | promoter activity interaction Z-score [3, 12]: 0.0504 ± 0.19 | promoter activity interaction Z-score [3, 13]: -0.132 ± 0.13 | promoter activity interaction Z-score [3, 14]: -0.0824 ± 0.12 | promoter activity interaction Z-score [3, 15]: -0.0996 ± 0.047 | promoter activity interaction Z-score [3, 16]: 0.084 ± 0.14 | promoter activity interaction Z-score [3, 17]: -0.201 ± 0.12 | promoter activity interaction Z-score [3, 18]: 0.0156 ± 0.13 | promoter activity interaction Z-score [3, 19]: -0.136 ± 0.17 | promoter activity interaction Z-score [3, 20]: -0.126 ± 0.39 | promoter activity interaction Z-score [4, 5]: -0.848 ± 1 | promoter activity interaction Z-score [4, 6]: -0.0171 ± 0.012 | promoter activity interaction Z-score [4, 7]: 0.219 ± 0.5 | promoter activity interaction Z-score [4, 8]: 0.375 ± 0.55 | promoter activity interaction Z-score [4, 9]: -0.35 ± 0.54 | promoter activity interaction Z-score [4, 10]: -0.485 ± 0.89 | promoter activity interaction Z-score [4, 11]: -0.163 ± 0.37 | promoter activity interaction Z-score [4, 12]: 0.352 ± 0.23 | promoter activity interaction Z-score [4, 13]: -0.309 ± 1 | promoter activity interaction Z-score [4, 14]: -0.171 ± 0.9 | promoter activity interaction Z-score [4, 15]: -0.0507 ± 1.1 | promoter activity interaction Z-score [4, 16]: 0.284 ± 0.24 | promoter activity interaction Z-score [4, 17]: -0.124 ± 0.38 | promoter activity interaction Z-score [4, 18]: -0.297 ± 0.25 | promoter activity interaction Z-score [4, 19]: -0.675 ± 1.1 | promoter activity interaction Z-score [4, 20]: 0.109 ± 0.61
